GCN5L2 inh – qHTS Assay for Inhibitors of GCN5L2; Histone acetyltransferase KAT2A (Homo sapiens), Q92830; AID 504327, 2011; actives 0.21% (n = 390,000); GCN5L2 HAT assay, ThioGlo1 CoA-SH fluorescence; Potency, µM (highest dose often 58.9 µM), for inactives: top-dose activity change, negative = inhibition, actives largely listed as inhibitors
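GCN5L2 (20nM final) in 50mM HEPES, 0.1mM EDTA pH 7.5, 0.01% Tween-20 was preincubated 15 min at room temperature with compound, then given ThioGlo1 (50uM), H3(1-25) peptide (75uM) and acetyl-CoA (70uM); CoA-thiol fluorescence (Ex340/Em540) was read at 0 and 20 min.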
PLK1 PBD inh – qHTS for Inhibitors of PLK1-PDB (polo-like kinase 1 - polo-box domain): Primary Screen | Plk1 PBD binding of FITC phosphopeptide, fluorescence polarization | Potency, µM, for the others: max response, negative = inhibition, hits mostly inhibitors | actives 2.8% (n = 360,000) | AID 720504, 2013; note: series mostly up to about 57 µM; nearly all actives have a fitted effect of over 65% in size
DT40 TDP1 CPT – qHTS for Inhibitors of human tyrosyl-DNA phosphodiesterase 1 (TDP1): qHTS in cells in presence of CPT | Potency, µM (doses to about 46.2 µM), for inactives: at the highest dose activity change, negative = growth inhibition, actives largely listed as inhibitors | chicken DT40 Tdp1-/-;hTDP1 cells + 20 nM CPT, ATP luminescence, 48 h | actives 12% (n = 420,000); note: nearly all actives have a fitted effect of over 55% in size
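Chicken DT40 Tdp1-/- cells stably complemented with human TDP1 were seeded at 400 cells/well in medium containing 20 nM camptothecin, exposed to pin-transferred compounds, and grown at 37 °C for at least 48 hr. Viability was read as ATP luminescence.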
VDR inhibitor – Inhibitors of the vitamin D receptor (VDR): qHTS. VDR-SRC2-3 peptide fluorescence polarization, 2 h. AID 504847, 2011. actives 0.93% (n = 400,000). Potency, µM, for inactives: max response, negative = inhibition, most hits filed as inhibitors
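FP read-out; VDR + SRC2-3 coactivator peptide; 23 nl compound by pintool; 2 h RT incubation; reagents held at 4 deg C, protected from light.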
TDP1 cell noCPT – qHTS for Inhibitors of human tyrosyl-DNA phosphodiesterase 1 (TDP1): qHTS in cells in absence of CPT; DT40 Tdp1-/- hTDP1 cells, no CPT, ATP luminescence, 48 h; Potency, µM (highest dose often 46.2 µM), without a hit: top-dose activity change, negative = growth inhibition, usual class: inhibitors; actives 15% (n = 420,000); AID 686978, 2013; note: nearly all actives have a fitted effect of over 55% in size
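Cells were dispensed at 400 per well, compounds added by pin tool, plates incubated ≥48 hr at 37 °C, then CellTiter-Glo added for 30 min at room temperature before luminescence reading. Line: DT40 Tdp1-/- complemented with hTDP1; camptothecin omitted.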
TDP1 inh – qHTS Assay for Inhibitors of Tyrosyl-DNA Phosphodiesterase (TDP1); Tyrosyl-DNA phosphodiesterase 1 (Homo sapiens), Q9NUW8; actives 0.28% (n = 350,000); recombinant TDP1, AlphaScreen DNA substrate cleavage; Potency, µM (top dose mostly 130 µM), without a hit: at the highest dose activity change, negative = inhibition, hits mostly inhibitors; note: nearly all actives have a fitted effect of over 40% in size
Target sequence (Q9NUW8 whole entry, looked up): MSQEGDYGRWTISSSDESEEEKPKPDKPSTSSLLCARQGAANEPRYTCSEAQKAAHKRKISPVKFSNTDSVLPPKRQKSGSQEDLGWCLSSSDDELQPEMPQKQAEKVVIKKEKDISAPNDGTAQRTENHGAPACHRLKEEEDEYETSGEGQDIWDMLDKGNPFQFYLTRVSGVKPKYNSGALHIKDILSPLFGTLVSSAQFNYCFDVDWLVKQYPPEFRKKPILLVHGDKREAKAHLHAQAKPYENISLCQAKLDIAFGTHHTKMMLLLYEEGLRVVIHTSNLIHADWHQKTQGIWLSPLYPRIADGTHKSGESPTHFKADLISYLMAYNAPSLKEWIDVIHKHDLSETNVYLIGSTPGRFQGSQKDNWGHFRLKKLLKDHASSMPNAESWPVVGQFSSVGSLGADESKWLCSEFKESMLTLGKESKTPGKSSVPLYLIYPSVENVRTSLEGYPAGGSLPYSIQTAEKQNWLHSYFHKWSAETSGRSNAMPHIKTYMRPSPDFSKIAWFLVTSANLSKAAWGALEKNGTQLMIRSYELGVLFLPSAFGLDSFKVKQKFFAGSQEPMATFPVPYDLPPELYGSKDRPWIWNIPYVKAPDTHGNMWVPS
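Signal: AlphaScreen proximity between streptavidin donor and anti-FITC acceptor beads on intact substrate. Reaction: Tdp1 1 nM, substrate 15 nM final, 5 min RT after 15 min compound preincubation.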
Starred values were filed as active, the others as inactive; ? = inconclusive; / = not tested or not shown; [ ] = remark or other dose. Only some compounds are listed: those with a hit (about 18% of all), similar ones and a draw of the others. Calls come from the whole dose curve; as a rule, active = well fitted curve in the direction sought with a large enough effect; inconclusive = small, poorly fitted or top-dose-only effect, or another doubt; inactive = no such curve, though single readings can be large; an effect the other way counts as inactive or inconclusive. % is set by controls: 0 for no effect and ±100 for the full control effect; potency is the fitted concentration of half-maximal effect.

SMILES	GCN5L2 inh	PLK1 PBD inh	DT40 TDP1 CPT	VDR inhibitor	TDP1 cell noCPT	TDP1 inh
CCOC(=O)c1c(NC(=O)CN2C(=O)NC3(CCCCC3C)C2=O)sc(C(=O)N(C)C)c1C (centres undefined)	-1%	2%	5%	-5%	8%	0%
O=C1c2ccccc2-c2onc3c(Br)cc(NC4CCCCC4)c1c23	4%	/	-9%	-19%	-11%	4%
CCN(CC)c1ccc(Nc2nc(N3CCOCC3)c3ccccc3n2)cc1	-8%	-2%	4.6µM*	-8%	3.3µM*	12%
O=C(NCc1cccc(C(F)(F)F)c1)C1CC(c2c(Cl)cccc2Cl)=NO1 (centres undefined)	-9%	-3%	16µM*	-1%	16µM*	-2%
CCOC(=O)C1(CCCc2ccccc2)CCN(C(=O)c2cc(C)nn2CC)CC1	0%	-5%	18µM*	-12%	9.2µM*	3%
CC(=O)C1=CCC(c2ccc(C)o2)N(S(=O)(=O)c2ccc(C)cc2)C1 (centres undefined)	/	-4%	16µM*	/	18µM*	/
CN(C)c1ccc(C(=O)OCC(=O)NC2CCCCCC2)cc1	-7%	-10%	-29%	4%	?	0%
O=C(CCCn1nnnc1CN1CCOCC1)N1CCN(c2ccccc2F)CC1	-34%	-4%	-9%	-7%	-9%	0%
Cc1c(C(=O)NC2CCCC2)sc2ncnc(NCCN(C)C)c12	/	/	-5%[9.04 µM]	/	7%	/
O=C(NCc1ccccc1)c1cc(-c2ccncc2)nc2ccccc12	3%	0%	?	-6%	?	/
Cc1ccc2nc(NS(=O)(=O)c3ccc(Cl)cc3)c(Nc3ccc(C(=O)O)cc3)nc2c1	1%	/	6%	?	-4%	0%[12.3 µM]
Cc1ccc(C(=O)CSc2nnc(-c3ccccc3)n2-c2ccccc2)cc1	3%	/	/	10%	/	7%
O=C(Nc1ccc2oc(-c3cccc4c(Br)cccc34)nc2c1)c1ccc(F)cc1	1%	/	?	-18%	10µM*	3%[12.3 µM]
Cc1ccc(C(=O)C(c2ccccc2)N2Cc3ccccc3C2=N)cc1 (centres undefined)	-20%	-8%	10µM*	-5%	8.2µM*	4%
Cc1nnc(SCc2ccc([N+](=O)[O-])cc2)o1	19%	3.8µM*	?	?	?	3%
COc1ccc(S(=O)(=O)NC2CC(C)(C)NC(C)(C)C2)cc1C(C)C	-15%	-6%	?	9%	?	1%
CCN(C(=O)Cc1c(C(=O)O)n(CC)c2ccccc12)c1cccc(C(F)(F)F)c1	21%	-10%	-1%	?	-7%	/
CCN(CC)CCn1c2c(c(SCC(=O)NCc3ccccc3)nc1=O)CCC2	3%	-10%	6%	-18%	-1%	-8%[0.505 µM]
O=C(NCC1CCC2(CCN(Cc3cccc(-c4ccco4)c3)CC2)O1)c1ccccc1 (centres undefined)	/	/	-12%[9.04 µM]	/	-23%	/
COc1ccc(CN(C)C(=O)CCN=C2NS(=O)(=O)c3ccccc32)c(OC)c1	1%	1%	-20%	15%	-3%	0%
CCc1nc2ccccc2c(C(=O)OCC(=O)NCc2ccc3c(c2)OCO3)c1C	-3%	2%	?	23%	18µM*	3%
Cc1ccc(-c2noc(CNC(=O)c3ccc(Br)o3)n2)cc1	-11%	/	?	26%	?	6%
CCOC(=O)Cn1c(S(=O)(=O)Cc2ccccc2Cl)nc(-c2ccccc2)c1-c1ccccc1	?	-7%	16µM*	-12%	15µM*	0%
O=C(CSc1ccccn1)N1CCN(c2cccc(Cl)c2)CC1	-5%	12µM*	?	?	?	0%

High-throughput results deposited in PubChem by National Center for Advancing Translational Sciences (NCATS).
